# Counter-ions that a name gives are not always drawn.
# How the values were obtained:
# Assay in all cases: cell proliferation relative to vehicle (% of vehicle); higher = less growth inhibition
# Settings in all cases: 72 h
# [1] = test system: U2932 TK216-resistant clone 2
# How it was run: (§1)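 A targeted inhibitor library of 348 compounds was tested on the ABC-DLBCL line U2932, both parental and two clones made resistant to an ETS-targeting agent by repeated exposure over almost a year. Cells were grown at 37°C and 5% CO2 in medium with 10% FBS, then treated at 500 nM or 50 nM for 72 h. MTT was added for 4 h, stopped with 25% SDS, and absorbance was read on a Cytation 3. Proliferation is reported as percent of proliferating cells relative to vehicle (DMSO).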
# [2] = test system: U2932 TK216-resistant clone 3
# How it was run: as §1
# U2932 parental = test system: U2932 parental
# How it was run: as §1
Structure (SMILES),cell proliferation ([1]; 50 nM),cell proliferation ([1]; 500 nM),cell proliferation ([2]; 50 nM),cell proliferation ([2]; 500 nM),cell proliferation (U2932 parental; 50 nM),cell proliferation (U2932 parental; 500 nM)
CC(C)n1c(/C=C/C(O)CC(O)CC(=O)O)c(-c2ccc(F)cc2)c2ccccc21 (stereo unspecified) [Fluvastatin Sodium],97.4,89.5,92.2,102,81.9,83.5
CCCCNc1ncc2c(-c3ccc(CN4CCN(C)CC4)cc3)cn([C@H]3CC[C@H](O)CC3)c2n1,95.5,71.1,92,65.6,91.3,62.7
Cc1c(CN2CCN(C(=O)[C@H](C)O)CC2)sc2c(N3CCOCC3)nc(-c3cnc(N)nc3)nc12,79.4,32,82.1,40.6,85,33.4
C=CCc1ccc(O)c(-c2ccc(O)c(CC=C)c2)c1 [Honokiol],108,111,104,102,100,106
O=C(/C=C/c1ccc2ccccc2n1)c1ccncc1,99.7,83.1,102,88.3,98.2,89.1
CC(C)(C)c1cnc(CSc2cnc(NC(=O)C3CCNCC3)s2)o1,91.1,14.7,77.8,17.2,90.1,12.1
CC(C)C[C@H](NC(=O)[C@H](CCc1ccccc1)NC(=O)CN1CCOCC1)C(=O)N[C@@H](Cc1ccccc1)C(=O)N[C@@H](CC(C)C)C(=O)[C@@]1(C)CO1 [Carfilzomib (PR-171)],-2.48,-4.13,-2.24,-4.17,-1.34,-1.99
CO[C@H]1/C=C\C=C(/C)C(=O)NC2=CC(=O)C(NCCN(C)C)=C(C[C@@H](C)C[C@H](OC)[C@H](O)[C@@H](C)/C=C(\C)[C@@H]1OC(N)=O)C2=O [17-DMAG (Alvespimycin) HCl],46.7,3.06,42.3,17,67,3.09
Cc1ccc(C(=O)N(CCCN)[C@@H](c2nc3cc(Cl)ccc3c(=O)n2Cc2ccccc2)C(C)C)cc1,13,10.8,7.24,5.07,9.61,10.2
CN1CCN(CCOc2cc(OC3CCOCC3)c3c(Nc4c(Cl)ccc5c4OCO5)ncnc3c2)CC1 [Saracatinib (AZD0530)],103,97.1,99.6,101,94.1,98.9
CCc1cncnc1N1CCN(Cc2nc3ccc(C(F)(F)F)cc3[nH]2)CC1,100,101,96,100,88.9,92
COc1cc2nccc(Oc3ccc(NC(=O)C4(C(=O)Nc5ccc(F)cc5)CC4)cc3)c2cc1OC [Cabozantinib malate (XL184)],109,109,102,95.7,109,103
CC(C)(C(=O)NCC(F)(F)C(F)(F)F)C(=O)N[C@@H]1C(=O)Nc2ccccc2-c2ccccc21,105,109,105,100,98.7,86.5
CC/C(=C(\c1ccccc1)c1ccc(OCCN(C)C)cc1)c1ccccc1 [Tamoxifen Citrate],98.9,89.7,89,86.3,82.1,79.1
Cn1c(Nc2ccc(C(F)(F)F)cc2)nc2cc(Oc3ccnc(-c4ncc(C(F)(F)F)[nH]4)c3)ccc21,96.1,80.7,98.8,96.7,95.6,88
Cc1[nH]c2ccccc2c1CCNCc1ccc(/C=C/C(=O)NO)cc1 [Panobinostat (LBH589)],14.9,4.33,12.9,11.5,9.5,0.518
C[C@]1(c2nc3c(C(N)=O)cccc3[nH]2)CCCN1 [Veliparib (ABT-888)],90.3,91.5,98.8,80.8,87,96.6
Nc1nccc2c1ncn2C1C=C(CO)C(O)C1O (stereo unspecified) [3-Deazaneplanocin A (DZNeP)],103,86.2,102,82.1,98.1,81.5
COc1ccc(C2=N[C@@H](c3ccc(Cl)cc3)[C@@H](c3ccc(Cl)cc3)N2C(=O)N2CCNC(=O)C2)c(OC(C)C)c1 [Nutlin-3a],110,102,99.8,99.2,104,104
CN1CCC(Nc2nc(Nc3ccc(Oc4ccccc4)cc3)c3c(=O)[nH]cc(Br)c3n2)CC1,100,83.1,99.4,83.4,89.6,85.5
COc1cc(Nc2ncc(F)c(Nc3ccc4c(n3)NC(=O)C(C)(C)O4)n2)cc(OC)c1OC,108,97.1,103,103,87.9,82.1
CCn1c(-c2nonc2N)nc2c(C#CC(C)(C)O)ncc(OC[C@H]3CCCNC3)c21,91.1,54.1,97,66.9,90.5,58.6
CO[C@@]12[C@H](COC(N)=O)C3=C(C(=O)C(C)=C(N)C3=O)N1C[C@@H]1N[C@@H]12 [Mitomycin C],94.8,13.8,96.6,26.4,91.3,35.8
Cc1nc(C(=O)NCC(=O)O)c(O)c2ccc(Oc3ccccc3)cc12,102,98.6,104,98.5,98.3,95.4

Structure (SMILES),cell proliferation ([1]; 50 nM),cell proliferation ([1]; 500 nM),cell proliferation ([2]; 50 nM),cell proliferation ([2]; 500 nM),cell proliferation (U2932 parental; 50 nM),cell proliferation (U2932 parental; 500 nM)
CCOc1ccc(Cc2cc([C@@H]3O[C@H](CO)[C@@H](O)[C@H](O)[C@H]3O)ccc2Cl)cc1 [Dapagliflozin],103,103,101,107,103,96.2
CC(C)(C)c1nc(-c2cccc(NS(=O)(=O)c3c(F)cccc3F)c2F)c(-c2ccnc(N)n2)s1,111,101,106,110,101,93
C[S+]([O-])c1ccc(-c2nc(-c3ccc(F)cc3)c(-c3ccncc3)[nH]2)cc1 (stereo unspecified),109,101,93.4,94.4,106,101
O=C(NOCC1CC1)c1ccc(F)c(F)c1Nc1ccc(I)cc1Cl,102,90.6,98.5,90.8,96.2,95.7
Cc1cnc(Nc2ccc(N3CCN(C)CC3)cc2)nc1Nc1cccc(S(=O)(=O)NC(C)(C)C)c1,95.6,70.3,90,65.2,89.4,79.5
Nc1nc(N)c2nc(-c3cccc(O)c3)c(-c3cccc(O)c3)nc2n1,103,100,110,96.6,99,99.2
CO[C@@H](C(=O)N1Cc2[nH]nc(NC(=O)c3ccc(N4CCN(C)CC4)cc3)c2C1)c1ccccc1,97.2,84,77.8,71.7,71.8,69.5
CO[C@@H](C)Cn1c(=O)n(C)c2cnc3ccc(-c4cncc(C(C)(C)O)c4)cc3c21,79.1,23.8,79.2,30.9,80.4,33.6
Nc1cccc2c1CN(C1CCC(=O)NC1=O)C2=O (stereo unspecified) [Lenalidomide (CC-5013)],107,98,102,96,98,99.7
COc1cc2nccc(Oc3ccc(NC(=O)C4(C(=O)Nc5ccc(F)cc5)CC4)cc3)c2cc1OC,102,98,100,106,95.4,99.2
CN(CCOc1ccc(CC2SC(=O)NC2=O)cc1)c1ccccn1 (stereo unspecified) [Rosiglitazone],100,101,98.8,104,94,95.2
COc1cc2c(NC3CCN(CC4CCCCC4)CC3)nc(N3CCCN(C(C)C)CC3)nc2cc1OCCCN1CCCCC1,95.3,105,91.4,115,96.3,110
O=C(Nc1cccc(Nc2ncc(Br)c(NCCc3cnc[nH]3)n2)c1)N1CCCC1,95.7,87,103,77,99.6,68.1
O=C(NC[C@H](O)CO)c1ccncc1Nc1ccc(I)cc1F,91,88.5,95.7,94.7,92.2,89.5
COc1cc2ncnc(Nc3ccc(O)c(Br)c3)c2cc1OC,106,111,96.2,105,98.3,101
C=CC(=O)N1CCC[C@@H](n2nc(-c3ccc(Oc4ccccc4)cc3)c3c(N)ncnc32)C1,–,–,–,–,76,70.9
COc1cc(C(=O)N2CCC(N3CCN(C)CC3)CC2)ccc1Nc1ncc2c(n1)N(C)c1ccccc1C(=O)N2C,104,92.2,100,100,105,101
CS(=O)(=O)N1CCN(Cc2cc3nc(-c4cccc5[nH]ncc45)nc(N4CCOCC4)c3s2)CC1,–,–,–,–,85.4,49.1
COc1ccccc1OCC(O)CN1CCN(CC(=O)Nc2c(C)cccc2C)CC1 (stereo unspecified) [Ranolazine],97.6,91.3,95,101,106,99.1
CCN(CC)CCNC(=O)c1ccc(N)cc1 [Procainamide HCl],–,–,–,–,93.9,95.9
O=C(c1cc(Cc2n[nH]c(=O)c3ccccc23)ccc1F)N1CCN(C(=O)C2CC2)CC1,103,99.3,103,103,99.6,94.9
CN1CCN(CCCNc2ncc(Cl)c(-c3cc4c(C(=O)NC5CC5)cccc4s3)n2)CC1,101,86.5,98.2,99,95.3,100
CCN(CC)CCCC(C)Nc1ccnc2cc(Cl)ccc12 (stereo unspecified) [Chloroquine Phosphate],98.7,104,116,111,94.1,99.2
Cc1[nH]c(/C=C2\C(=O)Nc3ccc(S(=O)(=O)Cc4c(Cl)cccc4Cl)cc32)c(C)c1C(=O)N1CCC[C@@H]1CN1CCCC1,108,92.4,103,90.5,102,96.8

Structure (SMILES),cell proliferation ([1]; 50 nM),cell proliferation ([1]; 500 nM),cell proliferation ([2]; 50 nM),cell proliferation ([2]; 500 nM),cell proliferation (U2932 parental; 50 nM),cell proliferation (U2932 parental; 500 nM)
Oc1cc(O)cc(/C=C/c2ccc(O)c(O)c2)c1 [Piceatannol],97.8,99.7,97.6,100,98.7,94
CC(C)Oc1ccc(C(=O)N[C@H](CNC(=O)CN(C)C)Cc2ccc(-c3cn4cccc([C@H](C)O)c4n3)cc2)cc1Cl,45.4,15,34.3,14.4,47.6,14.6
Oc1ccc(/C=C/c2cc(O)cc(O)c2)cc1 [Resveratrol],102,111,102,106,103,101
COC(=O)c1ccc2c(c1)NC(=O)/C2=C(\Nc1ccc(N(C)C(=O)CN2CCN(C)CC2)cc1)c1ccccc1 [Nintedanib (BIBF 1120)],105,94.8,93.4,81.7,102,96.6
N#C/C(=C(/N)Sc1ccc(N)cc1)c1ccccc1C(F)(F)F,102,98,90.8,92.8,104,99.2
Cn1cc(/C=C2\C(=O)Nc3cccnc32)c2ccccc21,102,105,106,105,97.2,90
CC[C@@H]1C(=O)N(C)c2cnc(Nc3ccc(C(=O)NC4CCN(C)CC4)cc3OC)nc2N1C1CCCC1,13.1,21,16.2,23.3,14.8,20.4
CC(=O)Nc1ccc(NC(=S)NC(=O)c2ccc(C(C)(C)C)cc2)cc1 [Tenovin-1],105,95.1,107,102,102,98.7
CCOC(=O)C1=C(N)Oc2ccc(Br)cc2C1C(C#N)C(=O)OCC (stereo unspecified),103,95.7,109,100,98.4,97.6
CCc1c2c(nc3ccc(OC(=O)N4CCC(N5CCCCC5)CC4)cc13)-c1cc3c(c(=O)n1C2)COC(=O)[C@]3(O)CC [Irinotecan],–,–,–,–,94.3,50.5
Clc1ccc(Nc2nnc(Cc3ccncc3)c3ccccc23)cc1 [Vatalanib (PTK787) 2HCl],109,99.8,108,113,93.1,102
NC(=O)Nc1cc(-c2cccc(F)c2)sc1C(=O)N[C@H]1CCCNC1,89.8,13.6,91.8,18.9,83,11.5
O=NN(CCCl)C(=O)NC1CCCCC1 [Lomustine],112,103,111,105,101,114
CC(C)C(=O)Nc1ccc([N+](=O)[O-])c(C(F)(F)F)c1 [Flutamide],90.7,87.2,97.2,98.3,89.3,87.6
O=c1cc(N2CCOCC2)oc2c(-c3ccccc3)cccc12,110,102,100,97.3,105,105
O=C1c2c(O)ccc(O)c2C(=O)c2c(NCCNCCO)ccc(NCCNCCO)c21 [Mitoxantrone],12,5.19,16,15,18.8,8.11
Cc1nnc(C(C)C)n1C1C[C@H]2CC[C@@H](C1)N2CC[C@H](NC(=O)C1CCC(F)(F)CC1)c1ccccc1 (stereo in doubt) [Maraviroc],107,99.6,96,101,88,89.6
C#Cc1cccc(Nc2ncnc3cc(OC)c(OCCCCCCC(=O)NO)cc23)c1,93.7,43.4,96.3,52.5,89.5,43.9
Cc1nc(-c2ccc(OCC(C)C)c(C#N)c2)sc1C(=O)O [Febuxostat],101,110,106,104,102,103
NC(=O)NO [Hydroxyurea],103,94.7,102,103,92.2,97.8
CC[C@]1(O)C[C@H]2CN(CCc3c([nH]c4ccccc34)[C@@](C(=O)OC)(c3cc4c(cc3OC)N(C=O)[C@H]3[C@@](O)(C(=O)OC)[C@H](OC(C)=O)[C@]5(CC)C=CCN6CC[C@]43[C@@H]65)C2)C1 [Vincristine sulfate],9.22,10,7.89,9.97,10.4,13.4
O=C(O)C(Cc1c[nH]c2ccccc12)N1C(=O)c2ccccc2C1=O (stereo unspecified),97.2,102,99.2,98,100,96.1
Cn1cnc([N+](=O)[O-])c1Sc1ncnc2[nH]cnc12 [Azathioprine],100,98.4,103,103,97.5,103
Oc1nc(-c2ccc(C(F)(F)F)cc2)nc2c1CSCC2,90.3,108,111,95.1,99.3,98.2
